The panel holds about 79,000 compounds, 15% with a hit somewhere; the sample as a whole holds those more often. Cut-off read from the data, not from the text of the source: active = growth inhibition above about 70%; inactive = the rest.
Tests used:
[1] = NCI Yeast Anticancer Drug Screen. Data for the rad50 strain (AID 155);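 note: 0% = growth of vehicle-only cultures of the same strain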; settings: S. cerevisiae rad50 strain growth inhibition; at 50.0 µM; active compounds read high
How it was run: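 Inhibition values express reduced yeast growth in compound-treated cultures relative to vehicle-treated controls.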

[2] = NCI Yeast Anticancer Drug Screen. Data for the mec2-1 strain (AID 157); settings: S. cerevisiae mec2-1 strain, at 50.0 µM, active compounds read high
How it was run: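 mec2-1 yeast strain, carrying an alteration in DNA damage repair or cell cycle control, was exposed to compounds; growth inhibition was measured relative to vehicle-treated controls.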

[3] = NCI Yeast Anticancer Drug Screen. Data for the sgs1 mgt1 strain (AID 161);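 note: 0% = growth of cultures given vehicle only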; settings: S. cerevisiae sgs1 mgt1 strain, at 50.0 µM, active compounds read high
How it was run: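 Yeast cells carrying a defined DNA-repair defect were exposed to test compounds. Growth inhibition was measured relative to vehicle-treated controls.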

[4] = NCI Yeast Anticancer Drug Screen. Data for the cln2 rad14 strain (AID 165);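 note: 0% = growth equal to vehicle treated cultures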; settings: S. cerevisiae cln2 rad14 strain, at 50.0 µM, active compounds read high
How it was run: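 Yeast carrying cln2 and rad14 alterations (cell cycle control and DNA damage repair) were exposed to compounds. Growth inhibition was measured against vehicle-treated controls.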

[5] = NCI Yeast Anticancer Drug Screen. Data for the bub3 strain (AID 167); settings: S. cerevisiae bub3 mutant strain, at 50.0 µM, active compounds read high
How it was run: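 Steps: expose the mutant yeast strain to compound; grow alongside vehicle-treated cultures; measure growth; express inhibition against the vehicle cultures.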

[6] = NCI Yeast Anticancer Drug Screen. Data for the mlh1 rad18 strain (AID 175); settings: S. cerevisiae mlh1 rad18 strain growth inhibition; at 50.0 µM; active compounds read high
How it was run: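 Growth inhibition of the yeast strain was measured after compound exposure and expressed relative to vehicle-treated controls. The strain carries defined defects in DNA damage repair.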

Measured: growth inhibition

CCOC(=O)N[n+]1ccccc1
inactive: [1] 1.65% | [2] 8.2% | [3] 4.35% | [4] -3.4% | [5] 10.8% | [6] 8.1%

CC(=O)C(CN1CCOCC1)C(C)(C)O (stereo unspecified)
inactive: [1] 2.9% | [2] 31.8% | [3] 15.6% | [4] -6.35% | [5] 2.8% | [6] 12.4%

C/C=C\c1ccc2oc(-c3ccc4c(c3)OCO4)c(C)c2c1
inactive: [1] 3.2% | [2] 9.9% | [3] 6.15% | [4] -57.8% | [5] -4.6% | [6] -11.3%

O=S(=O)(O)CCc1ccccc1
inactive: [1] 1.9% | [2] 9.15% | [3] -10.9% | [4] -7.5% | [5] -21.1% | [6] -26.5%

C/C=C/C(=O)Nc1cc(C(F)(F)F)ccc1Cl
inactive: [1] 26.6% | [2] -2.3% | [3] -44.5% | [4] 10.8% | [5] 1.4% | [6] 9.15%

CCCc1oc(C)cc1CC
inactive: [1] 0.45% | [2] -22.4% | [3] 0.2% | [4] -1.95% | [5] -15.9% | [6] -10.2%

Oc1ccc(O)c2c1CC=CC2
inactive: [1] 12.2% | [2] 22.6% | [3] 27.9% | [4] 13% | [5] 18.3% | [6] 16.4%

COC(OC)C1(CCc2ccccc2)NC(=O)N(C)C1=O (stereo unspecified)
inactive: [1] -17.4% | [2] 2.2% | [3] 5.6% | [4] -19.9% | [5] 25.6% | [6] -0.65%

Cc1cc(CC(N)C(=O)O)ccc1O (stereo unspecified)
inactive: [1] -0.65% | [2] 7.05% | [3] -6% | [4] -6.85% | [5] 0.5% | [6] -16.6%

CS/C1=C(\c2ccc(C)cc2)N(c2ccccc2)C(=O)C(=O)N(c2ccccc2)/C(c2ccc(C)cc2)=C(/SC)SS1
inactive: [1] 12.2% | [2] -27.1% | [3] 2.9% | [4] 3% | [5] 8% | [6] 12.5%

COc1ccc(N2C(=O)C3c4[nH]c5ccc(C)cc5c4C4CCC(C)CC4C3C2=O)cc1 (stereo unspecified)
inactive: [1] -24.2% | [2] -0.6% | [3] 1.65% | [4] -6.9% | [5] -13.3% | [6] -4.55%

CC(O)CC(C)O (stereo unspecified)
inactive: [1] 1.9% | [2] -4.6% | [3] 2.95% | [4] -3.45% | [5] 6.15% | [6] 2.3%

O=S(=O)(c1ccc(OCCOc2ccc(S(=O)(=O)N3CCOCC3)cc2)cc1)N1CCOCC1
inactive: [1] 0.55% | [2] 7.75% | [3] 12.6% | [4] -15.4% | [5] 2.95% | [6] -14%

CN(C)c1nc(=S)c2cn[nH]c2[nH]1
inactive: [1] 0.1% | [2] 0% | [3] -3.7% | [4] -21.8% | [5] 6% | [6] -1.2%

Cc1ccc(NC(=O)CC2C(=O)Nc3ccccc3S2=O)c(C)c1 (stereo unspecified)
inactive: [1] -7.85% | [2] -24.9% | [3] 4.45% | [4] 20.4% | [5] 15.8% | [6] -5.55%

COc1ccc(C(=O)/C=C/c2cc(C(C)(C)C)c(O)c(C(C)(C)C)c2)cc1
inactive: [1] 17.4% | [2] -1.2% | [3] 14.6% | [4] 25.4% | [5] 7.8% | [6] 18.2%

CC(=O)NC(C)(CO)C(=O)O (stereo unspecified)
inactive: [1] 22.6% | [2] 12.7% | [3] 19.4% | [4] 13.4% | [5] 7.35% | [6] 14.1%

COc1ccccc1NC(=O)CC(=O)N1N=C(C)C(N=Nc2ccc(S(N)(=O)=O)cc2)C1=O (stereo unspecified)
inactive: [1] 13.3% | [2] -1.65% | [3] -8.2% | [4] 12.8% | [5] 11% | [6] 11.3%

CCOC(=O)C(Cl)(NC(=O)OCc1ccccc1)C(F)(F)F (stereo unspecified)
inactive: [1] -21.8% | [2] 0% | [3] 7.15% | [4] 22.5% | [5] 6.7% | [6] -56.1%

O=[N+]([O-])c1ccc(N=CC2CCC=CO2)cc1 (stereo unspecified)
inactive: [1] -4.3% | [2] 17.8% | [3] -10.2% | [4] -27.9% | [5] -9.4% | [6] -14.9%

O=C1C(=S)Nc2cccc(F)c21
inactive: [1] 38% | [2] 45% | [3] 33.2% | [4] -3.65% | [5] 43.7% | [6] 33%

Cc1nn(CCO)c(N)c1C(N)=O
inactive: [1] 5.35% | [2] -4.25% | [3] 5.55% | [4] -13.4% | [5] 4.9% | [6] 16.9%

CC(C)NC(=O)OCc1c(COC(=O)NC(C)C)c2n(c1-c1ccc(Cl)c(Cl)c1)CCS2(=O)=O
inactive: [1] -0.5% | [2] 2.2% | [3] 4.5% | [4] -36.1% | [5] -1.95% | [6] 8.15%

C/C(CC(=O)Nc1ccccc1C)=N/NS(=O)(=O)c1ccc(C)cc1
inactive: [1] -2.2% | [2] -5.2% | [3] 10.2% | [4] 19.3% | [5] -18.4% | [6] -6.9%

CCOC(=O)C1Oc2ccccc2O1
inactive: [1] 11.8% | [2] -14.6% | [3] -7% | [4] -41.1% | [5] -13.1% | [6] -10.8%

O=C(CC(C(=O)c1ccsc1)c1cccs1)c1ccsc1 (stereo unspecified)
inactive: [1] -11.2% | [2] -19.2% | [3] 18.6% | [4] 24.5% | [5] 28.9% | [6] 3%

CCOc1c(N=Nc2ccccc2[N+](=O)[O-])c(C)nn1C(N)=S
inactive: [1] -6.5% | [2] -5.95% | [3] 24.5% | [4] -26.8% | [5] -20.9% | [6] 17.4%

CCc1cccc(C)c1NC(=O)C1=C(C)NC(C)=C(C(=O)Nc2c(C)cccc2CC)C1c1ccc([N+](=O)[O-])cc1
inactive: [1] 40.8% | [2] 34.2% | [3] 42.2% | [4] 18.4% | [5] 36.9% | [6] 46.7%

Nc1nc(SCCc2ccccc2)nc2nc3c(c(-c4ccccc4)c12)CCCC3
inactive: [1] -23.3% | [2] -10.6% | [3] -3.2% | [4] 2.35% | [5] 0.05% | [6] 5.1%

Cn1c(=O)c(Cl)c(N=[N+]=[N-])c2ccccc21
inactive: [1] 45.1% | [2] 37.4% | [3] 44% | [4] 51% | [5] 22% | [6] 30.2%

CCc1c(C)c(C#N)c(=S)n(C2OC(CO)C(O)C(O)C2O)c1C (stereo unspecified)
inactive: [1] -61.8% | [2] 3.95% | [3] -19.7% | [4] 9.4% | [5] 8.35% | [6] -4%

CC(=O)c1cccc(NC(=O)Oc2ccc(F)cc2Cl)c1
inactive: [1] -2.3% | [2] 29.1% | [3] 18.8% | [4] -13.6% | [5] 12.9% | [6] -1.8%

CC1(C)CC(N(CCO)CCO)CC(C)(C)N1O
inactive: [1] 4.05% | [2] -2.8% | [3] 11.4% | [4] -1.95% | [5] -7.2% | [6] 5.35%

CCC(OC(=O)Nc1ccc(S(=O)(=O)NC2CCCCC2)cc1)c1ccco1 (stereo unspecified)
inactive: [1] 26.9% | [2] 3.65% | [3] 26.8% | [4] 10.8% | [5] 5.65% | [6] 4.15%

O=C(CN1CCCC1=O)CS(=O)(=O)c1ccccc1
inactive: [1] -14.5% | [2] -5.3% | [3] -20.3% | [4] -0.6% | [5] -9.6% | [6] 2.3%

CCCCC(=O)CCC(=O)O
inactive: [1] 9.7% | [2] 11.6% | [3] 4.95% | [4] 13.8% | [5] 9.7% | [6] 12.7%

COc1ccc(CSC(=S)Nc2ccc(N=Nc3ccccc3)cc2)cc1
inactive: [1] 33.7% | [2] 11.6% | [3] 24.6% | [4] 25.4% | [5] -7.3% | [6] 1.55%

CCCCCC(CSCC)C(=O)/C=C/c1ccccc1 (stereo unspecified)
inactive: [1] 8.3% | [2] 1.4% | [3] -7% | [4] -1.55% | [5] 18.6% | [6] 5.6%

Nc1nc(-c2ccccc2)c(N=Nc2ccc([N+](=O)[O-])cc2Cl)s1
inactive: [1] -4.7% | [2] 2.55% | [3] 4.4% | [4] -13.1% | [5] -11.5% | [6] 3.6%

CC(C(=O)O)N(C)C(=O)c1cnc2ccccc2n1 (stereo unspecified)
inactive: [1] -0.1% | [2] -1.15% | [3] -1.5% | [4] 23% | [5] 18.6% | [6] -2%

CC1=NN(C(=O)c2ccc(Cl)cc2)C(=O)C1N=Nc1ccc(S(=O)(=O)Nc2ccccn2)cc1 (stereo unspecified)
inactive: [1] -0.85% | [2] 16.8% | [3] 14.7% | [4] 20.2% | [5] -10.6% | [6] 30.7%
